Test: DUSP6 inhibitors restoring Erk phosphorylation by chemical complementation, primary imaging in DUSP6-transfected HeLa (AID 609)
Settings: HeLa MKP-3 transfected, phospho-Erk imaging KS statistic; measured here: nuclear pErk red intensity z-score; at 10 µM; stronger effect = higher value; cells stimulated with TPA for 15 min
For `COC(=O)C(NC(C)=O)(Nc1ccccn1)C(F)(F)F` (centres undefined), the z-score was -0.0238. Work on `CCOC(=O)c1ccc2nc(NC(NC(C)=O)(C(=O)OC)C(F)(F)F)sc2c1` (centres undefined) yielded a z-score of -0.534. `Cc1nc2sc(C#N)c(N)c2c2c1CCCC2` gave a z-score of -1.05. Work on `COCc1cc(=O)[nH]c(Nc2nc3ccccc3o2)n1` yielded a z-score of -0.93. With `Cc1c(O)c(CN2CCCCC2)cc2c3c(c(=O)oc12)CCC3` the z-score was -0.433. With `O=C(C1CC1(c1ccccc1)c1ccccc1)N1CCOCC1` (centres undefined) the z-score was -0.311. `Cn1c(=O)[nH]c(=O)c2c1nc(N(CCO)Cc1ccccc1)n2Cc1ccccc1Cl` gave a z-score of -0.515. For `CC1(C)CNC(=O)c2sc(N3CCOCC3)nc2C1`, the z-score was 1.71. Compound `CCOC(=O)CNC(=O)Nc1ccccc1C(=O)OC` has a z-score of -0.382. In the case of `CC(=O)C1=C(O)C(=O)N(c2ccc(C(=O)O)cc2)C1c1ccccc1` (centres undefined), the z-score is reported as -0.179. Compound `Cn1c(=O)n(Cc2ccccc2)c(=O)c2c1nc(NCC1CCCO1)n2Cc1ccccc1` (centres undefined) has a z-score of -1.47. In the case of `c1ccc(CN2CCN(c3ncnc4c3[nH]c3ccccc34)CC2)cc1`, the z-score is reported as -0.208. Compound `Cc1nnc2n(-c3ccccc3)c(=O)c3c4c(sc3n12)CCCC4` has a z-score of 0.377. `COc1ccc2c(c1)n([O-])c1c([n+]2=O)CCC1` showed a z-score of -1.59. `Cc1cc2c(c(=O)o1)C(Cc1ccccc1)C(C#N)=C(N)O2` (centres undefined) gave a z-score of 1.32. Compound `c1ccc2c(c1)[nH]c1c(N3CCC4(CC3)OCCO4)ncnc12` has a z-score of -1.27. With `CCOC(=O)c1ccc(N=Cc2nc(-c3ccccc3)oc2OC(C)=O)cc1` the z-score was -0.36. `CCN1CCc2c(C#N)c(N3CCCCC3)nc(NCc3ccccc3)c2C1` gave a z-score of -1.11. `Cc1cc(C)n(C(=O)CNC(=O)C2COc3ccccc3O2)n1` (centres undefined) gave a z-score of 0.636. For `CCCCOc1ccccc1C(=O)NCCCC(=O)O`, the z-score was 1.54. Compound `OCCNc1ncnc2c1c(-c1ccccc1)c(-c1ccccc1)n2Cc1ccco1` has a z-score of -1.52. With `COc1ccc(CCn2c(=N)c(C#N)cc3c(=O)n4ccccc4nc32)cc1` the z-score was -0.629. With `Cc1nc2ccccc2cc1O` the z-score was 1.27. Compound `COC(=O)CNC(=O)c1c(C)cc(=O)oc1C` has a z-score of -1.37. Work on `Cc1c(NC(=O)c2ccc(=O)oc2)c(=O)n(-c2ccccc2)n1C` yielded a z-score of 0.431. Work on `Cc1ccc(C(=O)/C=C/Nc2cccc(O)c2)cc1` yielded a z-score of 0.929. `CCn1nc(NC(=O)c2cccnc2)c2cc3ccccc3nc21` showed a z-score of -0.336. `Cc1ccc(/C=N/n2nnnc2N)o1` gave a z-score of 0.0866. `Cc1ccc2[nH]c3c(N4CCOCC4)ncnc3c2c1` gave a z-score of 0.577. Work on `O=C(Nc1ccccn1)NC(C(F)(F)F)C(F)(F)F` yielded a z-score of 0.451. With `CC(=O)c1c(OCC(=O)O)ccc2c(C)cc(=O)oc12` the z-score was -0.576. In the case of `O=C(NC1CCS(=O)(=O)C1)c1c(NC(=O)C2COc3ccccc3O2)sc2c1CCCC2` (centres undefined), the z-score is reported as 0.35. For `Cc1cc(O)c(C(C)C)cc1N=C1CSC(=O)N1`, the z-score was 0.0977. Work on `O=C1C2ON(c3ccccc3)C(c3cccnc3)C2C(=O)N1c1ccccc1` (centres undefined) yielded a z-score of -0.133. Compound `COc1ccccc1N=Cc1nc(-c2ccccc2)oc1OC(C)=O` has a z-score of 0.127. For `Fc1ccc(-c2cnc[nH]2)cc1`, the z-score was -1.47. In the case of `Nn1c(SCC(=O)Nc2ccc3c(c2)OCCO3)nnc1C(F)(F)F`, the z-score is reported as -1.34. Compound `CN(C)/C=C1\N=C(c2ccc(Cl)cc2Cl)OC1=O` has a z-score of -0.794. With `CCOc1ccccc1N1CCN(c2nc3ccccc3nc2C(C#N)C(=O)OC)CC1` (centres undefined) the z-score was 1.2.
